This is part of a sample that, as a whole, favours compounds with a hit. Of some 83,000 tested, about 20% had one in any assay.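 A percent growth of 40 corresponds to 60% growth inhibition; 0 means no net growth; -100 means all cells died. Active threshold: below 10.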 A number with no mark means an inactive call. Active and inactive are the calls of the source.

Common to all, as to test: NCI-60 one-dose screen, 48 h (100 = growth as untreated, 0 = no growth, -100 = all killed)
Common to all, as to settings: 10 µM

Experiment [1] has as its system DU-145 prostate.
In experiment [2] the test system is MDA-MB-231 breast.
Experiment [3] has as its system RXF 393 renal.
The test system of experiment [4] is SF-268 CNS.
Experiment [5] relates to SF-295 CNS.
For experiment [6], the system named is SF-539 CNS.
Experiment [7] deals with UACC-257 melanoma.
Experiment [8] concerns M14 melanoma.
Experiment [9] relates to MALME-3M melanoma.
The subject of experiment [10] is K-562 leukemia.

As for `Cc1cc(=O)n2nnc3cc(Cl)c(Cl)cc3n12`, the growth in experiment [1] is 105%; in experiment [2] it was 107%; in experiment [3] it was 91.9%; in experiment [4], 101%; in [5], 111%; in [6], 108%. In addition, the growth was 102% in experiment [7] and 96.9% in [8].
Take `C[C@H]1[C@H](OC(=O)CCC(=O)O)O[C@@H]2O[C@]3(C)CC[C@H]4[C@H](C)CC[C@@H]1[C@@]24OO3`: the growth in experiment [1] is 82.7%; in experiment [9] it was 74.8%; in experiment [2], 65.1%; in experiment [3], 55.9%; in experiment [4] it was 55.6%; in experiment [5] it was 11.6%. Moreover, the values for the growth in experiment [6], in experiment [7] and in experiment [8] were 31.9%, 50.8% and 39.7%, respectively.
As to `O=C(N/N=C/c1c(Cl)cccc1Cl)c1ccccc1Nc1cccc(C(F)(F)F)c1`, the growth was 77.2% in experiment [10]; 83.2% in experiment [2]; 95.5% in experiment [4]; 61.5% in [5]; 75% in experiment [6]; 102% in [7]. Besides, the growth in [8] was 99.4%.
With `Nc1cc(-c2ccncc2)c[nH]c1=O`, the growth in [1] was 110%; in experiment [9] it was 123%; in [2], 115%; in experiment [3], 125%; in experiment [4], 103%; in experiment [6], 104%. In addition, the figures for the growth in experiment [7] and in [8] were 111% and 107%, respectively.
In the case of `CCOc1ccccc1/C=N/N1CCCCCC1`, the growth is 111% in experiment [1]; 96.3% in experiment [2]; 99.9% in [3]; 93.7% in [4]; 83.8% in experiment [5]; 109% in [6]. Besides, the growth in experiment [7] was 115%; in experiment [8], 107%.
As to `CC(=O)COc1ccc(Cl)cc1Cl`, the growth was 106% in [1]; 105% in experiment [2]; 107% in [3]; 109% in experiment [4]; 103% in experiment [5]; 114% in experiment [6]. Besides, the growth in [7] was 112%.
Regarding `Cc1cc(Cl)ccc1Nc1nc(C(F)(F)F)ccc1C(=O)N/N=C/c1cccc(O)c1`, the growth in experiment [10] is 20.7%; in experiment [2], 39.7%; in experiment [4] it was 39.3%; in experiment [5] it was 6.71% (active); in experiment [6] it was 23.5%; in experiment [7], 44.1%. For the same compound, the growth in experiment [8] was 43.9%.
As to `C=C(NC(=O)C(=C)NC(=O)c1csc(C2=NC3c4csc(n4)C4NC(=O)c5csc(n5)C(C(C)(O)C(C)O)NC(=O)C5CSC(=N5)C(=CC)NC(=O)C(C(C)O)NC(=O)c5csc(n5)C3(CC2)NC(=O)C(C)NC(=O)C(=C)NC(=O)C(C)NC(=O)C(C(C)CC)NC2C=Cc3c(C(C)O)cc(nc3C2O)C(=O)OC4C)n1)C(N)=O` (stereo not drawn), the growth was 65.5% in experiment [1]; 26.9% in [9]; 9.76% (active) in [2]; -41.3% (active) in experiment [3]; 27.1% in experiment [4]; 1.63% (active) in experiment [6]. The results for the growth in experiment [7] and in experiment [8] were 26.4% and 2.27% (active), respectively.
With `CCN(CC)CCN1c2nc3ccccc3cc2Sc2cc3ccccc3nc21`, the growth in [10] was -69.1% (active); in experiment [2] it was -0.0354% (active); in experiment [4], 12.2%; in experiment [5], -49.2% (active); in experiment [6] it was -100% (active); in experiment [7] it was 8.34% (active). Also, the growth in [8] is -65% (active).
As for `O=C(N/N=C/c1ccc(Cl)cc1)c1ccccc1Nc1cccc(C(F)(F)F)c1`, the growth in experiment [10] was 59.9%; in experiment [2] it was 74.5%; in experiment [4] it was 84.6%; in experiment [5] it was 86.8%; in experiment [6], 48.9%; in experiment [7], 96.9%. Moreover, in experiment [8], the growth is 91.5%.
Take `CC(C)=CCC/C(C)=C/CC/C(C)=C/CC/C=C(\C)CC/C=C(\C)CCC(=O)Nc1ccn(C2OC(CO)C(O)C2(F)F)c(=O)n1` (stereo not drawn): the growth is 26.7% in experiment [10]; 65.2% in experiment [2]; 19.9% in experiment [4]; -41.3% (active) in experiment [5]; -22.3% (active) in experiment [6]; 18.5% in experiment [7]. The growth in experiment [8] is 2.42% (active).
Regarding `CCCc1nc(C(C)(C)O)c(C(=O)O)n1Cc1ccc(-c2ccccc2-c2nn[nH]n2)cc1`, the growth in experiment [1] was 120%; in experiment [9], 102%; in [2], 109%; in experiment [3] it was 117%; in experiment [4], 101%; in experiment [5] it was 95.3%. Moreover, the growth in experiment [6] is 103%; in experiment [7] it was 103%; in experiment [8], 109%.
Regarding `O=c1[nH]c(=O)n(C2C[C@H](O)[C@@H](CO)O2)cc1C(F)(F)F` (stereo partly drawn), the growth in experiment [1] was 123%; in [9], 107%; in experiment [2], 107%; in experiment [3] it was 116%; in experiment [4], 114%; in experiment [5], 92.5%. Further, the values for the growth in experiment [6], in [7] and in [8] were 112%, 107% and 108%, respectively.
For the compound `COc1ccc(-c2nn(-c3cccc(Cl)c3)cc2-c2c(C#N)c(N)n(N)c(=O)c2C#N)cc1`, the growth was 90.5% in [1]; 75.3% in experiment [2]; 65.3% in [3]; 60.2% in experiment [4]; 72.8% in [6]; 90.3% in [7]. For the same compound, in experiment [8], the growth was 73.5%.

The values above are taken from PubChem BioAssay (NCI).
